Compound activity deposited in PubChem BioAssay by several laboratories.
ABCB6 inh MLPCN = blocks the human ABCB6 transporter; fluorescence ratio to DMSO, % at 10 µM; hit rate 0.19% among 360,000; K562-ABCB6 porphyrin accumulation, flow cytometry, 1 h; stronger effect = lower value; Q9NP58;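 active means fluorescence ratio to DMSO below 75%, the collection mean minus 3 SD; inconclusive means too few cells collected in the well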;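 further: signal is porphyrin accumulated inside mitochondria; 100% equals median channel fluorescence of DMSO control wells; lower ratio means ABCB6 inhibition with less porphyrin fluorescence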
SKN-1 block = C. elegans SKN-1 inhibition. C. elegans VP596 Pgst-4::GFP/RFP ratio, acrylamide-induced, 24 h. inhibition, % at 21.8 µM. hit rate 0.49% among 360,000. AID 624304;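 active means interference check ratio from 0.5 to 1.5 plus GFP to RFP signal ratio inhibition reaching or exceeding a fixed threshold, cut at about 30% in these data, passing the limit was not always enough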
Platelet DG rel = platelet dense granule release activity; human platelet-rich plasma, SFLLRN dense granule ATP release, luminescence; hit rate 0.22% among 300,000; inhibition, %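 (compounds screened at 7.5 µM in platelet-rich plasma)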;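 active means mean replicate score, as percent of positive control, at or above 50; inconclusive means mean below 50 but at least one replicate at or above 50; inactive means mean and every replicate below 50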
VLA-4 inh = inhibition in a human VLA-4 binding assay; AID 2557; hit rate 0.2% among 330,000; VLA-4 expressing cells, ligand binding flow cytometry; inhibition, % (about 7 µM as worked out from the volumes in the protocol); in the data active means inhibition above about 50%
Target sequence (P13612 whole entry, looked up): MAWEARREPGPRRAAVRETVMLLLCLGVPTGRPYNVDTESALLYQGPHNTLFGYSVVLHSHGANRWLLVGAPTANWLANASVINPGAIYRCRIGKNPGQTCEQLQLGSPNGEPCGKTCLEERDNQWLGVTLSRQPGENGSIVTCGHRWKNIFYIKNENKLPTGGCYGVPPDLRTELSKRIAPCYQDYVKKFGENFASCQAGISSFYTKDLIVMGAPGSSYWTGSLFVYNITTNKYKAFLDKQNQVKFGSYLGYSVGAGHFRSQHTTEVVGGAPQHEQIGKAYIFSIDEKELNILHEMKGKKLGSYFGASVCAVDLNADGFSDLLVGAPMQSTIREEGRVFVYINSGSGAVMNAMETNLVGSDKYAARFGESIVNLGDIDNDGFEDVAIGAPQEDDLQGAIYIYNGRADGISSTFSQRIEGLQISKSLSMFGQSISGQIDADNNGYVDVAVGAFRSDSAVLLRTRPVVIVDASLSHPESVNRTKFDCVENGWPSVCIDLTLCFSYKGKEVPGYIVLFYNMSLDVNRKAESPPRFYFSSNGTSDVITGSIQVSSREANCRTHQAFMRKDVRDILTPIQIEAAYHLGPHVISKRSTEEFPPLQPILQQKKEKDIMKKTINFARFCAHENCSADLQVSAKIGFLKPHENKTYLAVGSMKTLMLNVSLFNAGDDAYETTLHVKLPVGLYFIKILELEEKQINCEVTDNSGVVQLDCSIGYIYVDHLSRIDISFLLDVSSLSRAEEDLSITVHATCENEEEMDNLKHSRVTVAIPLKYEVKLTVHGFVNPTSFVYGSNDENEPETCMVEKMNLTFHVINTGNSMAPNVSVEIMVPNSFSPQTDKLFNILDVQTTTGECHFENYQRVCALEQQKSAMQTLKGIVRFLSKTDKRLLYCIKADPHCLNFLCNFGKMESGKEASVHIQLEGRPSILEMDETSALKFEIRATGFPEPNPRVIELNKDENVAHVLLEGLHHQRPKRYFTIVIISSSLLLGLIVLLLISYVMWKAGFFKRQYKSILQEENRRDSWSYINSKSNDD
Yeast superoxide = caloric restriction mimetics inhibiting age-related superoxide in yeast. AID 2690. S. cerevisiae aged cells, superoxide DHE fluorescence; stronger effect = lower value. hit rate 0.18% among 330,000. superoxide response (% of plate mean), % at 10 µM;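 active means superoxide response under a set limit, about three screen SD below normal, cut at about 65% in these data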;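 further: yeast aged for seven days with compound at 30 °C before DHE staining; 100% = average MFI of all compound-treated wells on the plate with controls excluded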
* = called active by the depositor. Most compounds without a hit are left out; they make up all but 1.2% or so of the library.

How did COc1ccc(S(=O)(=O)N2CCC(C(=O)NCc3ccccn3)CC2)cc1OC do in these assays?
ABCB6 inh MLPCN: 101; SKN-1 block: 4; Platelet DG rel: 13; VLA-4 inh: 1; Yeast superoxide: 96

How did Nn1c(SCC(=O)Nc2ccccc2F)nnc1C1CCCCC1 do in these assays?
ABCB6 inh MLPCN: 87; SKN-1 block: 9; Platelet DG rel: -8; VLA-4 inh: 16; Yeast superoxide: 111

What do the screens show for `COc1ccc(-c2nn(-c3ccccc3)cc2C(=O)O)cc1OC`?
ABCB6 inh MLPCN: 95; SKN-1 block: 3; Platelet DG rel: -2; VLA-4 inh: 1; Yeast superoxide: 104

Results for COc1ccc(NC(=O)C2CCCN(c3nn4c(=O)cc(C)nc4s3)C2)cc1 (stereo unspecified) ?
ABCB6 inh MLPCN: 99; SKN-1 block: -5; Platelet DG rel: 104*; VLA-4 inh: -10; Yeast superoxide: 90

What do the screens show for `CCCC(=O)N(CCN1CCOCC1)c1nc2c(OC)ccc(OC)c2s1`?
ABCB6 inh MLPCN: 100; SKN-1 block: -14; Platelet DG rel: 1; VLA-4 inh: 9; Yeast superoxide: 89

What do the screens show for `CC(=O)NC(C)(c1ccccc1)c1nc(-c2cccc(C(F)(F)F)c2)cs1` (stereo unspecified)?
ABCB6 inh MLPCN: 101; SKN-1 block: 17

Results for COc1ccc(CCNC(=O)c2cc3c(=O)n(C)c4ccccc4c3n2C)c(OC)c1 ?
ABCB6 inh MLPCN: 94; SKN-1 block: -6; Platelet DG rel: 16; VLA-4 inh: 9; Yeast superoxide: 61*

Results for O=C(Nc1ccccc1)c1cc(C2CCCCN2C(=O)OCCF)on1 (stereo unspecified) ?
ABCB6 inh MLPCN: 97; SKN-1 block: -11

Results for CCOc1ccccc1C(=O)Nc1ccc(-n2nncc2C(C)(C)C)cc1 ?
ABCB6 inh MLPCN: 96; SKN-1 block: 35*; Platelet DG rel: 0; VLA-4 inh: -5; Yeast superoxide: 82

Results for c1cc2c(cc1C1=NNC(=NC3CC3)SC1)OCCO2 ?
ABCB6 inh MLPCN: 98; SKN-1 block: 0; Platelet DG rel: 75*; VLA-4 inh: -1; Yeast superoxide: 102

How did O=C(CN(Cc1ccco1)C(=O)CNS(=O)(=O)c1ccc(Cl)cc1)NC1CCCCC1 do in these assays?
ABCB6 inh MLPCN: 97; SKN-1 block: 38*; Platelet DG rel: 1; VLA-4 inh: -1; Yeast superoxide: 91

How did O=C(Nc1ccc(F)cc1)c1nn(-c2ccccc2)c(=O)cc1Cl do in these assays?
ABCB6 inh MLPCN: 100; SKN-1 block: 2; Platelet DG rel: 2

Results for O=C(CN1CCN(c2ncc(C(F)(F)F)cc2Cl)CC1)N1CCN(c2ncc(C(F)(F)F)cc2Cl)CC1 ?
ABCB6 inh MLPCN: 96; SKN-1 block: 17; Platelet DG rel: 5; VLA-4 inh: -4; Yeast superoxide: 102

Results for O=C(NCc1ccccc1)c1cc(C2COCCN2S(=O)(=O)c2ccccc2)on1 (stereo unspecified) ?
ABCB6 inh MLPCN: 99; SKN-1 block: 3

Results for Cc1ccc(NC(=S)NNC(=O)C2CC2c2ccc(C)cc2)cc1 (stereo unspecified) ?
ABCB6 inh MLPCN: 90; SKN-1 block: 40*; Platelet DG rel: -6; VLA-4 inh: 7; Yeast superoxide: 98

Results for O=C1CC(Cc2ccc(Cl)cc2)C(=O)N1c1ccncc1 (stereo unspecified) ?
ABCB6 inh MLPCN: 93; SKN-1 block: 4; Platelet DG rel: -9; VLA-4 inh: 17; Yeast superoxide: 103

What do the screens show for `Cc1c(Cl)cccc1N=c1c([N+](=O)[O-])nn(-c2ccccc2)n1O`?
ABCB6 inh MLPCN: 101; SKN-1 block: 52*; Platelet DG rel: 0; VLA-4 inh: 3; Yeast superoxide: 114

Results for C[C@@]12C(=O)OC(=O)[C@]1(C)C1CCC2O1 ?
ABCB6 inh MLPCN: 94; SKN-1 block: -7; VLA-4 inh: 24; Yeast superoxide: 51*

How did CC(C)CC(C(=O)NCc1ccccn1)N1C(=O)c2ccccc2C1=O (stereo unspecified) do in these assays?
ABCB6 inh MLPCN: 98; SKN-1 block: 42*; Platelet DG rel: 0; VLA-4 inh: -8; Yeast superoxide: 86

What do the screens show for `CCOc1cc2c(cc1OCC)C(C(=O)O)C(c1cc(OC)c(OC)c(OC)c1)N(C)C2=O` (stereo unspecified)?
ABCB6 inh MLPCN: 88; SKN-1 block: 36*; Platelet DG rel: 14; VLA-4 inh: -2; Yeast superoxide: 108

How did CN(C)/N=C/C=C1\CC/C(=C\c2ccc(Br)cc2)C1=O do in these assays?
ABCB6 inh MLPCN: 97; SKN-1 block: 41*; Platelet DG rel: 1; VLA-4 inh: -2; Yeast superoxide: 94

What do the screens show for `Fc1cccc(C2CCCCN2Cc2nc(C3CC3)no2)c1` (stereo unspecified)?
ABCB6 inh MLPCN: 101; SKN-1 block: -4; Platelet DG rel: -5; VLA-4 inh: -4; Yeast superoxide: 109

How did CCOc1ccc(C(=O)NC(=S)Nc2cccnc2)cc1[N+](=O)[O-] do in these assays?
ABCB6 inh MLPCN: 98; SKN-1 block: -1; Platelet DG rel: 5; VLA-4 inh: 9; Yeast superoxide: 91

Results for COC(=O)[C@@]12C[C@@H](CC(=O)N3CCOCC3)C(=O)N(Cc3ccc4c(c3)OCO4)C1=CCC(C)(C)C2 ?
SKN-1 block: 4

Results for CCOc1ccccc1C(=O)Nc1c[nH]c(=O)[nH]c1=O ?
ABCB6 inh MLPCN: 100; SKN-1 block: 21; Platelet DG rel: 88*; VLA-4 inh: 10; Yeast superoxide: 103

How did O=C1C=CC(=O)N1Cc1ccccc1 do in these assays?
ABCB6 inh MLPCN: 99; SKN-1 block: -1; Platelet DG rel: 5; VLA-4 inh: 54*; Yeast superoxide: 97

How did CCCN1CCC(C(=O)NC(c2ccc(Cl)cc2)c2ccsc2)CC1 (stereo unspecified) do in these assays?
ABCB6 inh MLPCN: 99; SKN-1 block: 3

How did CCCCNC(=O)c1nc(-c2cccnc2OC)oc1-c1ccc(Cl)cc1 do in these assays?
SKN-1 block: 16

What do the screens show for `CN(Cc1ccccc1)C(=O)[C@@H]1CCCN1`?
ABCB6 inh MLPCN: 101; SKN-1 block: 8

Results for CCN(CC)C(=O)c1cccc(-c2csc(C(C)(O)c3ccncc3)n2)c1 (stereo unspecified) ?
ABCB6 inh MLPCN: 93; SKN-1 block: 3

Results for O=[N+]([O-])c1ccc(N2CCc3ccccc3C2)cc1 ?
ABCB6 inh MLPCN: 98; SKN-1 block: 44*; Platelet DG rel: -5; VLA-4 inh: -4; Yeast superoxide: 104

How did O=C(O)c1ccc(S(=O)(=O)c2ccccc2)cc1 do in these assays?
ABCB6 inh MLPCN: 98; SKN-1 block: 40*; Platelet DG rel: 6; VLA-4 inh: 2; Yeast superoxide: 134

How did CN(C(=O)CSCC(=O)Nc1ccc(Cl)cc1)C1CCCCC1 do in these assays?
ABCB6 inh MLPCN: 93; SKN-1 block: 37*; VLA-4 inh: -6; Yeast superoxide: 107
